Screening data: PubChem BioAssay, National Center for Advancing Translational Sciences (NCATS)
TDP1 cell noCPT – qHTS for Inhibitors of human tyrosyl-DNA phosphodiesterase 1 (TDP1): qHTS in cells in absence of CPT | DT40 Tdp1-/- hTDP1 cells, no CPT, ATP luminescence, 48 h | Potency, µM (top dose mostly 46.2 µM), inactives show at the highest dose activity change, negative = growth inhibition, most hits filed as inhibitors | 15% of 420,000 active; also: nearly all actives have a fitted effect of over 55% in size
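Cells were dispensed at 400 per well, compounds added by pin tool, plates incubated ≥48 hr at 37 °C, then CellTiter-Glo added for 30 min at room temperature before luminescence reading. Line: DT40 Tdp1-/- complemented with hTDP1; camptothecin omitted.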
DT40 TDP1 CPT – growth inhibition of DT40 Tdp1-/-;hTDP1 cells with camptothecin (screen for TDP1 inhibitors); 12% of 420,000 active; chicken DT40 Tdp1-/-;hTDP1 cells + 20 nM CPT, ATP luminescence, 48 h; Potency, µM (series often up to 46.2 µM), for inactives: at the highest dose activity change, negative = growth inhibition, actives largely listed as inhibitors; also: nearly all actives have a fitted effect of over 55% in size
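Cell growth measured by CellTiter-Glo luminescence after a minimum 48 h, 37 C compound exposure with 20 nM CPT in Tdp1-knockout DT40 cells stably expressing hTDP1, seeded 400/well; qHTS titration format.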
PLK1 PBD block – blocks phosphopeptide binding to human PLK1 polo-box domain. Potency, µM, without a hit: max response, negative = inhibition, most hits filed as inhibitors. P53350. Plk1 PBD binding of FITC phosphopeptide, fluorescence polarization. 2.8% of 360,000 active; also: series mostly up to about 57 µM; nearly all actives have a fitted effect of over 65% in size
TDP1 block – inhibitors of human tyrosyl-DNA phosphodiesterase TDP1; recombinant TDP1, AlphaScreen DNA substrate cleavage; Potency, µM (titrated, usually from 130 µM), for inactives: at the highest dose activity change, negative = inhibition, usual class: inhibitors; AID 485290; Q9NUW8; 0.28% of 350,000 active; also: nearly all actives have a fitted effect of over 40% in size
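Recombinant human Tdp1 (E. coli-expressed, 1 nM final) preincubated with compounds 15 min at room temperature, then 5'-biotin/3'-phosphotyrosine-FITC DNA substrate (15 nM final) added for 5 min. AlphaScreen beads (10 ug/ml final) added 10 min; cleavage lowers signal.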
VDR inh – blocks the human vitamin D receptor. P11473. Potency, µM, for the others: max response, negative = inhibition, usual class: inhibitors. 0.93% of 400,000 active. VDR-SRC2-3 peptide fluorescence polarization, 2 h
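FP read-out; VDR + SRC2-3 coactivator peptide; 23 nl compound by pintool; 2 h RT incubation; reagents held at 4 deg C, protected from light.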
KAT2A inh – inhibitors of human GCN5L2 histone acetyltransferase; Q92830; GCN5L2 HAT assay, ThioGlo1 CoA-SH fluorescence; Potency, µM (top dose mostly 58.9 µM), for inactives: top-dose activity change, negative = inhibition, most hits filed as inhibitors; 0.21% of 390,000 active
Target sequence (Q92830 whole entry, looked up): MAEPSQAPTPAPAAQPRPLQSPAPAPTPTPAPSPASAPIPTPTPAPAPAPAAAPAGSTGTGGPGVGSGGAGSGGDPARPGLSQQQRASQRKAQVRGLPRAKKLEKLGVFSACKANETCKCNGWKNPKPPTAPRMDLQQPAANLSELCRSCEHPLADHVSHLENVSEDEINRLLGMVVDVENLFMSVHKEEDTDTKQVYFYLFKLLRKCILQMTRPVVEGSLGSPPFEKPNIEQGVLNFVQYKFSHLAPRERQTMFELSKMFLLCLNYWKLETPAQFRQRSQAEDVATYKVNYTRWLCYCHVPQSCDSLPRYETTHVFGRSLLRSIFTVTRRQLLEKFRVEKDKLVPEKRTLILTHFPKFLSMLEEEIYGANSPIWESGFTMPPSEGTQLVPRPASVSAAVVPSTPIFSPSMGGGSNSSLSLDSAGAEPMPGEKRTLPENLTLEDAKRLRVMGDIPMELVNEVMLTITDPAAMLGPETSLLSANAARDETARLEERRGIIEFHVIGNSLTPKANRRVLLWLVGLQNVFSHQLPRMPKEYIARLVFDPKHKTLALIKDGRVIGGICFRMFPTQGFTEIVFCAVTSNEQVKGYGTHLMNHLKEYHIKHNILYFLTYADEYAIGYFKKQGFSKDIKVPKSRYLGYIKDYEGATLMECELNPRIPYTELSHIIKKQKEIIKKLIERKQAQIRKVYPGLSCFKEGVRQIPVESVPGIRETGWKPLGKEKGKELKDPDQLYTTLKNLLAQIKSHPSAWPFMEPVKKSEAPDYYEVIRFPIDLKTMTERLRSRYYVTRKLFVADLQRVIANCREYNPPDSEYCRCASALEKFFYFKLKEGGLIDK
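Fluorescence readout, Ex340nm/Em540nm: ThioGlo1 (50uM final) reacts with free CoA thiol released as 20nM GCN5L2 acetylates H3(1-25) peptide (75uM) using acetyl-CoA (70uM). Compound and enzyme sat 15 min beforehand; 20 min room-temperature reaction.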
* marks the source's active call; other numbers are inactive results; ? = inconclusive; . = not tested or not shown; [ ] = another dose, or the depositor's remark. A selection: hits, their analogues and other compounds. The true share with any hit is near 18%. Calls follow the shape of the dose curve; as a rule, active = well fitted curve in the direction sought with a large enough effect; inconclusive = small, poorly fitted or top-dose-only effect, or another doubt; inactive = no such curve, though single readings can be large; an effect the other way counts as inactive or inconclusive. % is scaled to controls: 0 for no effect and ±100 for the full control effect; potency is read from the fitted curve at half-maximal effect.

SMILES | TDP1 cell noCPT | DT40 TDP1 CPT | PLK1 PBD block | TDP1 block | VDR inh | KAT2A inh
O=C(O)CCc1ccc(S(=O)(=O)Nc2cc(C(F)(F)F)ccc2N2CCCC2)cc1 | -16% | -15% | ? | 18µM* | -27% | -6%
C[C@H]1CN([C@@H](C)CO)C(=O)c2cccc(NS(=O)(=O)c3cn(C)cn3)c2O[C@H]1CN(C)S(C)(=O)=O | 2% | -53% | -14% | 1% | -6% | 0%
CC(=O)c1cccc(Nc2cc(C)nc3nc(-c4ccccc4C)nn23)c1 | ? | ? | . | 5% | 5% | -7%
COc1cccc(C(=O)NNC(=O)C2CCCO2)c1 (stereo not given) | -3% | -1% | -9% | 9% | 19% | -2%
CC1CCN(C(=O)c2ncn3c2c(=O)[nH]c2ccc(Br)cc23)CC1 | -2% | -1% | 5% | . | . | .
Cn1cnnc1Sc1cc(N2CCN(S(=O)(=O)c3ccccc3)CC2)ccc1[N+](=O)[O-] | ? | ? | -18% | 3% | -3% | -11%
O=C(COc1ccc(Cl)cc1)Nc1nnc(-c2ccc3c(c2)CCCC3)o1 | 5.8µM* | -4% | -7% | 0% | -7% | 2%
CN(C)S(=O)(=O)c1ccc(NC(=O)COc2cccc3c2OC(C)(C)C3)cc1 | ? | 21µM* | -1% | 0% | 7% | -12%
CSc1oc(-c2ccc(F)cc2)nc1S(=O)(=O)c1ccc(F)cc1 | 23µM* | 15µM* | -6% | 6% | -1% | -10%
COc1ccc(-c2nc3cnc(N4CCN(C)CC4)nc3n(Cc3cccc(OC)c3)c2=O)cc1 | ? | ? | . | . | 7% | -15%
CCOc1cc(/C=N/O)ccc1OS(=O)(=O)c1ccc(C)cc1 | ? | -27% | 3% | 2% | -17% | -5%
CC(OC(=O)CCc1c[nH]c2ccccc12)C(=O)c1ccccc1 (stereo not given) | -18% | 4% | -18% | 9% | -19% | -3%
Cc1ncc(C[n+]2csc(CCOP(=O)(O)OP(=O)(O)O)c2C)c(N)n1 | 7% | -8% | . | 9% | -14% | 0%
CCOc1ccccc1NC(=O)Nc1cccc(C(C)=O)c1 | -30% | 29µM* | -9% | 2% | -15% | -9%
COc1cccc(-c2nc(SCC(=O)NCC3CCCO3)c(-c3ccc(C)cc3)[nH]2)c1 (stereo not given) | ? | ? | . | 5% | -18% | -3%
CC(=O)Cc1nsc(Nc2ccc(C)cc2)n1 | ? | ? | 27µM* | 3% | ? | -5%
COc1ccc(NC(=O)c2cc(-c3cc(Cl)ccc3OC)n[nH]2)c(C)c1 | 18µM* | ? | -4% | . | . | .
COC(=O)CCc1sc(Nc2ccccc2)nc1-c1ccc(OC)cc1 | 16µM* | ? | -15% | 7% | -6% | -8%
c1ccc2c(c1)ccc1nnnn12 | 0% | 17% | -4% | . | 19% | .
Fc1ccccc1CNC(=S)Nc1cccc(C(F)(F)F)c1 | 23µM* | ? | -5% | -1% | 1% | -8%
CCCCCCN1C[C@H](O)[C@@H](n2cc(C3CC3)nn2)C[C@@H]1c1ccccc1 | 23µM* | ? | -7% | . | . | .
Clc1ccccc1-c1ccc2ncnc(NCCN3CCOCC3)c2c1 | ? | ? | . | . | -18% | 3%
Cc1cc(N2CCN(C)CC2)nc2ccc(NC(=O)Nc3ccc(F)cc3)cc12 | ? | ? | . | -6% | 14% | 7%
COc1ccc(NC(C)=O)cc1CP(=O)(c1ccccc1)c1ccccc1 | 15% | -7% | -2% | . | ? | 18%
O=C(Nc1ccccc1-c1nc2ccccc2[nH]1)c1ccc(N2C(=O)CCC2=O)cc1 | 9.2µM* | ? | 12% | 0% | 7% | 0%
